Laboratory results published in PubChem BioAssay AID1159580 (chemical genetic matrix, 2015).
Among all 5,500 compounds or so, about 2,000 (36%) were called active. Another 18% or so got no clear call; they are omitted. Cut-off read from the data, not from the text of the source: active = normalized growth mostly below about 0.91 (no sharp cut-off); inconclusive = no clear call, values can overlap the other calls; inactive = mostly above about 0.92. This is one part of the list.

Assay: chemical genetic growth profiling, strain panel (AID 1159580);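 note: tested at 20 µM; growth read once vehicle control cultures reached saturation at 30 °C; 1 = growth at the plate median or of vehicle wells; lower values mean less growth of the strain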
Details: growth OD

Measured: normalized growth

O=[N+]([O-])c1ccc(N2CCOCC2)cc1
inactive: S. cerevisiae deletion strains, locus YAL013W, strain DEP1, stronger effect = lower value 0.996 | S. cerevisiae deletion strains, locus YBR229C, strain ROT2, stronger effect = lower value 1 | S. cerevisiae deletion strains, locus YCL061C, strain MRC1, stronger effect = lower value 1.02 | S. cerevisiae deletion strains, locus YDL101C, strain DUN1, stronger effect = lower value 1.06 | S. cerevisiae deletion strains, locus YDL134C, strain PPH21, stronger effect = lower value 0.969 | S. cerevisiae deletion strains, locus YDR150W, strain NUM1, stronger effect = lower value 1.05 | S. cerevisiae deletion strains, locus YEL061C, strain CIN8, stronger effect = lower value 0.969 | S. cerevisiae deletion strains, locus YGR078C, strain PAC10, stronger effect = lower value 1.03 | S. cerevisiae deletion strains, locus YHR030C, strain SLT2, stronger effect = lower value 1.05 | S. cerevisiae deletion strains, locus YHR087W, strain rtc3, stronger effect = lower value 0.937 | S. cerevisiae deletion strains, locus YJR043C, strain POL32, stronger effect = lower value 1.04 | S. cerevisiae deletion strains, locus YJR075W, strain HOC1, stronger effect = lower value 0.978 | S. cerevisiae deletion strains, locus YLR039C, strain RIC1, stronger effect = lower value 0.991 | S. cerevisiae deletion strains, locus YLR058C, strain SHM2 (second series), stronger effect = lower value 0.976 | S. cerevisiae deletion strains, locus YLR085C, strain ARP6, stronger effect = lower value 0.98 | S. cerevisiae deletion strains, locus YLR262C, strain YPT6, stronger effect = lower value 0.962 | S. cerevisiae deletion strains, locus YML094W, strain GIM5, stronger effect = lower value 0.939 | S. cerevisiae deletion strains, locus YMR219W, strain ESC1, stronger effect = lower value 0.992 | S. cerevisiae deletion strains, locus YMR263W, strain SAP30, stronger effect = lower value 1.03 | S. cerevisiae deletion strains, locus YNL153C, strain GIM3, stronger effect = lower value 1.03 | S. cerevisiae deletion strains, locus YNL298W, strain CLA4 (second series), stronger effect = lower value 0.988 | S. cerevisiae deletion strains, locus YNL322C, strain KRE1, stronger effect = lower value 0.965 | S. cerevisiae deletion strains, locus YNR030W, strain Alg12, stronger effect = lower value 0.974 | S. cerevisiae deletion strains, locus YPL055C, strain LGE1, stronger effect = lower value 0.971 | S. cerevisiae deletion strains, locus YPL241C, strain CIN2, stronger effect = lower value 1.01 | S. cerevisiae deletion strains, locus YPR135W, strain CTF4, stronger effect = lower value 1.02 | S. cerevisiae strains, strain wild type, stronger effect = lower value 0.982
